Here are results for 174 sequences from paper PMC6212790, “How bacterial xenogeneic silencer rok distinguishes foreign from self DNA in its resident genome”.

The full ranking holds about 33,000 sequences; the median of “e-score” is about -0.038, and the highest 2% start at about 0.33. This excerpt belongs to a sample that is enriched for the highest values.

In the experiment the target is T1, GST-Rok-C97-191 (Bacillus subtilis subsp. subtilis str. …, UniProt O34857 97-191).
T1 sequence: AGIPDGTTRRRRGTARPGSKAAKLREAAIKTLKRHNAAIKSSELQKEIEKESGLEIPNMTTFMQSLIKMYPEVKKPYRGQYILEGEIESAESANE
Kind of experiment: protein binding microarray; Rok is a gene silencer of Bacillus subtilis; high values mean tight binding. The settings on record: protein: recombinant; tags: GST (pTH5325, pDEST15-Magic modified); dsDNA, one strand shown. The gist of the method:
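Every oligonucleotide joins a 25-mer constant primer to a 35-mer variable part drawn from a de Bruijn sequence of order 10, so each non-palindromic 8-mer appears at least 32 times and each palindromic 8-mer 16 times. The preference for every 8-mer is reported as a unitless, rank-based enrichment score (E-score). This score spans 0.5 for the most favored 8-mer to −0.5 for the most disfavored.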
Consider AAAGGTCA, for which the binding signal is -0.146 E-score.

For the sequence ATATCTAA, the binding signal amounted to 0.351 E-score.

On to AGTACTCA, for which the binding signal amounted to -0.0984 E-score.

In the case of GAAATTAA, the binding signal is 0.278 E-score.

AGCCGTTA: the binding signal is 0.0336 E-score.

CACAGTAG: the binding signal was 0.0897 E-score.

Turning to ATGTAGGA, the binding signal worked out at 0.201 E-score.

Turning to GAATATTC, the binding signal turned out to be 0.339 E-score.

Regarding CCTAGATC, the binding signal came to 0.0939 E-score.

As for ATTTACTA, the binding signal is 0.439 E-score.

Consider CATATATA, for which the binding signal worked out at 0.353 E-score.

Take AAACAGTC: the binding signal is -0.0408 E-score.

Take ATGTACTA: the binding signal stood at 0.376 E-score.

TAGTACTA: the binding signal was 0.402 E-score.

As for ATATAGTG, the binding signal is 0.253 E-score.

With CCTGACCA, the binding signal worked out at -0.111 E-score.

Take GATGCATA: the binding signal is 0.176 E-score.

Turning to CTATGGTA, the binding signal is 0.211 E-score.

On to GTGATATA, for which the binding signal was 0.245 E-score.

Regarding TATGACGA, the binding signal amounted to 0.0683 E-score.

As for TAGACCCA, the binding signal turned out to be 0.00211 E-score.

Regarding CAAAATAG, the binding signal was 0.333 E-score.

In the case of ACCCACTG, the binding signal is -0.0641 E-score.

With ACTGCCCT, the binding signal was -0.164 E-score.

Take AGGTTCAC: the binding signal stood at -0.111 E-score.

Consider GAAGAAAC, for which the binding signal came out at 0.108 E-score.

Turning to CGTAGTTC, the binding signal turned out to be 0.213 E-score.

On to ACTAGTTA, for which the binding signal worked out at 0.448 E-score.

Take CCTACCAG: the binding signal is 0.0329 E-score.

Regarding CAATAAGA, the binding signal came to -0.045 E-score.

Take CTAGTCGA: the binding signal was 0.131 E-score.

Take CTGGAGGA: the binding signal worked out at -0.0909 E-score.

As for AGATATTA, the binding signal amounted to 0.356 E-score.

Turning to AAATACAC, the binding signal was 0.25 E-score.

For TACTGGCA, the binding signal was determined as 0.0047 E-score.

For ACCTACTA, the binding signal was determined as 0.343 E-score.

With CAGATATA, the binding signal came out at 0.195 E-score.

Turning to CTACTACC, the binding signal was 0.363 E-score.

For GACCCAAC, the binding signal amounted to -0.142 E-score.

For ATGTATAG, the binding signal was 0.264 E-score.

For the sequence AACTTATC, the binding signal stood at 0.168 E-score.

As to CCCTTGAC, the binding signal was -0.132 E-score.

With CCACTATA, the binding signal turned out to be 0.219 E-score.

As for ACTATACT, the binding signal was determined as 0.0926 E-score.

Consider CACTAACG, for which the binding signal is -0.157 E-score.

On to AGCTAGTC, for which the binding signal was found to be 0.104 E-score.

For the sequence CTCACATC, the binding signal worked out at -0.132 E-score.

Turning to AGTTATAC, the binding signal turned out to be 0.241 E-score.

Regarding GATATCAA, the binding signal is 0.158 E-score.

On to CCGAAAAC, for which the binding signal stood at 0.168 E-score.

As for CCAATATA, the binding signal is 0.323 E-score.

As for AATCTACA, the binding signal worked out at 0.365 E-score.

In the case of CTATTGTA, the binding signal is 0.355 E-score.

In the case of CCTAATGC, the binding signal is -0.154 E-score.

Regarding AAGTTTCC, the binding signal was 0.148 E-score.

For ACGGACCA, the binding signal was -0.109 E-score.

In the case of AGGCCGGA, the binding signal is -0.102 E-score.

Take CAGCAGGA: the binding signal was -0.178 E-score.

On to CACAGAGG, for which the binding signal worked out at -0.0801 E-score.

Consider GATTTCTA, for which the binding signal was 0.357 E-score.

As to GTTAGAAC, the binding signal is 0.125 E-score.

On to CTATTTTA, for which the binding signal is 0.302 E-score.

Consider CATGCCCC, for which the binding signal stood at -0.186 E-score.

For TTACGTAA, the binding signal is 0.261 E-score.

On to CTAAAGTC, for which the binding signal was 0.0658 E-score.

Turning to CCCGGTAG, the binding signal is -0.134 E-score.

For the sequence CCAGGTCA, the binding signal is -0.0861 E-score.

As to AAATACGT, the binding signal was 0.343 E-score.

Consider ATGTAATA, for which the binding signal was 0.32 E-score.

Turning to CAATACTA, the binding signal stood at 0.217 E-score.

Regarding GAGGTAGA, the binding signal came to 0.334 E-score.

For the sequence CGGTAAAA, the binding signal was 0.242 E-score.

With CGAGCAAG, the binding signal came out at -0.0658 E-score.

With AGTAGTAT, the binding signal came out at 0.368 E-score.

For AACTCATA, the binding signal came out at 0.0551 E-score.

As to CTAATTAC, the binding signal was determined as 0.382 E-score.

Consider CTCTACAA, for which the binding signal is 0.00826 E-score.

For the sequence ATGTACAA, the binding signal was determined as 0.317 E-score.

In the case of ATGTAGTG, the binding signal was 0.163 E-score.

Turning to GGTTTCTA, the binding signal was found to be 0.353 E-score.

Take AGAAGTAT: the binding signal is 0.292 E-score.

As for AAGCAAGT, the binding signal is -0.0255 E-score.

Consider TCTGTCAA, for which the binding signal was -0.116 E-score.

On to AGCTACAA, for which the binding signal was 0.209 E-score.

GCTACATA: the binding signal was 0.315 E-score.

As for GCTTGAAC, the binding signal was determined as -0.0848 E-score.

On to AGAGACTG, for which the binding signal is 0.0621 E-score.

In the case of AATATACC, the binding signal came to 0.353 E-score.

As to ATAATGTG, the binding signal amounted to 0.167 E-score.

With CGTAGAAC, the binding signal was found to be 0.207 E-score.

Consider ACTACCAT, for which the binding signal was 0.353 E-score.

In the case of TACTGTAA, the binding signal turned out to be 0.323 E-score.

Turning to AAGAGAGC, the binding signal turned out to be -0.136 E-score.

Regarding AGCGTGGA, the binding signal was found to be 0.126 E-score.

In the case of ACTATTAT, the binding signal is 0.364 E-score.

On to CCAGAAAG, for which the binding signal was found to be -0.066 E-score.

On to CAGCTGCA, for which the binding signal amounted to -0.0452 E-score.

ATGCTATA: the binding signal came to 0.35 E-score.

For AAAGTACG, the binding signal is 0.192 E-score.

As to AAGACCAA, the binding signal came to -0.0146 E-score.

On to CATTCTAG, for which the binding signal was 0.202 E-score.

As for CTCTTTAC, the binding signal came out at 0.0967 E-score.

AAGGATGA: the binding signal stood at -0.0751 E-score.

For the sequence CATTGATA, the binding signal was 0.26 E-score.

On to AAGTACTT, for which the binding signal came out at 0.325 E-score.

For GAATTCTC, the binding signal came to 0.0595 E-score.

For AACCGCGA, the binding signal was -0.00712 E-score.

With GACCTTGC, the binding signal came out at -0.129 E-score.

As for AGTAATAT, the binding signal stood at 0.386 E-score.

For the sequence AGATAGTG, the binding signal worked out at 0.174 E-score.

As for ACTACATC, the binding signal came to 0.334 E-score.

With AGCCGTTC, the binding signal is -0.05 E-score.

As to GCTTCACA, the binding signal amounted to -0.0519 E-score.

Turning to AACTACAG, the binding signal came to 0.327 E-score.

CATAATAA: the binding signal turned out to be 0.281 E-score.

Regarding ATATTTAC, the binding signal was found to be 0.375 E-score.

GATCTACC: the binding signal was determined as 0.35 E-score.

Turning to CACAAGTA, the binding signal is 0.205 E-score.

CTTTGTCC: the binding signal was found to be -0.101 E-score.

In the case of AAATTCTC, the binding signal came out at 0.0486 E-score.

As for GACAGACA, the binding signal was determined as -0.102 E-score.

AAGCACAA: the binding signal turned out to be 0.035 E-score.

Regarding AGAGGCAT, the binding signal is 0.0046 E-score.

As to AAGTAATA, the binding signal amounted to 0.29 E-score.

Take CGTTATCA: the binding signal amounted to 0.165 E-score.

As for ACAACCAA, the binding signal was 0.0769 E-score.

In the case of CTGAACGC, the binding signal was -0.149 E-score.

As for CTGAAGCA, the binding signal was -0.0795 E-score.

Consider GAAGCTAC, for which the binding signal was found to be 0.309 E-score.

As for CATTTATC, the binding signal worked out at 0.218 E-score.

Regarding CTAAATAC, the binding signal was 0.287 E-score.

On to GAGGCTGA, for which the binding signal was -0.165 E-score.

For GACTACTC, the binding signal is 0.127 E-score.

TAGTCAAA: the binding signal was 0.158 E-score.

Consider CTAAGACC, for which the binding signal was -0.137 E-score.

As for AATAAATA, the binding signal turned out to be 0.258 E-score.

On to CGACCACA, for which the binding signal stood at -0.0849 E-score.

As to AAAATTTA, the binding signal was found to be 0.282 E-score.

Turning to CCTTCTCC, the binding signal turned out to be -0.165 E-score.

As for AGGAAGGA, the binding signal is -0.123 E-score.

With ATACTATC, the binding signal stood at 0.359 E-score.

For the sequence AAACAGCC, the binding signal was -0.174 E-score.

CGATAGAC: the binding signal was 0.063 E-score.

For the sequence CCAGTTTC, the binding signal is -0.105 E-score.

With AGACGTGC, the binding signal is -0.045 E-score.

For ATAGATTG, the binding signal was determined as 0.304 E-score.

With CTGCAGGC, the binding signal was found to be -0.199 E-score.

With GTCGCCTA, the binding signal was determined as -0.125 E-score.

For CAAATCTG, the binding signal is -0.15 E-score.

GGTATAAC: the binding signal is 0.266 E-score.

Turning to TATATCGA, the binding signal was 0.314 E-score.

As to CTTCTACC, the binding signal was 0.348 E-score.

For AAATACTA, the binding signal was 0.434 E-score.

Turning to CTATAAAC, the binding signal came to 0.291 E-score.

Turning to CGGCACTA, the binding signal was 0.0999 E-score.

On to ATTTTATG, for which the binding signal was 0.229 E-score.

On to ACGCGCTC, for which the binding signal was found to be -0.0411 E-score.

As to CTAAATTA, the binding signal was determined as 0.141 E-score.

In the case of AAATTACA, the binding signal was 0.325 E-score.

On to ATAGTACC, for which the binding signal was 0.254 E-score.

Take AAAAAGAG: the binding signal turned out to be -0.0136 E-score.

Turning to AAATAGCG, the binding signal was 0.13 E-score.

For the sequence TAAAGTCA, the binding signal came to -0.0164 E-score.

With ACCAGGCG, the binding signal amounted to -0.1 E-score.

ATAGTAAT: the binding signal was determined as 0.396 E-score.

For CCTCGCTC, the binding signal worked out at -0.125 E-score.

For ACTACGAA, the binding signal stood at 0.163 E-score.

In the case of AATAAAAC, the binding signal is 0.228 E-score.

Regarding ATATTGTA, the binding signal was determined as 0.363 E-score.

With GCGCAATA, the binding signal is 0.0439 E-score.

For ATAATTCA, the binding signal came to 0.245 E-score.

Turning to ATCTAACA, the binding signal turned out to be 0.192 E-score.

As to CTTTCTCA, the binding signal is -0.12 E-score.

Regarding CCGCCTAG, the binding signal came out at -0.149 E-score.
